In PubChem BioAssay (Tox21):
Results filed as inconclusive are left out. Entries that show only a call come without a potency. Unmarked numbers belong to inactive results. Activity calls are given as the source filed them. Calls follow the shape of the dose curve; as a rule, active = well fitted cell-killing curve with a large enough effect in the repeat runs; inconclusive = weak or mixed curves, or effect the other way; inactive = flat fitted curve, though single readings scatter.

assay: cAMP Responsive Elements (CRE) small molecule agonists, cell-based qHTS assay: qHTS cell viability counter screen (AID 2060914); settings: CRE-bla HEK293T viability, CellTiter-Glo luminescence, 5 h; series mostly up to 92.4 µM; also: nearly all actives have a fitted effect of over 50% in size
In short: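 CRE-bla HEK293T cells in 10% dialyzed FBS medium were exposed to compounds for 3 h at 37C after 18 h plating. CellTiter-Glo was then added in the same wells, and luminescence was read after 30 min at room temperature.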

Row | Compound | Potency | activity change, negative = cytotoxicity
1 | CCOC(=O)c1ccccc1C(=C1C=C(Br)C(=O)C(Br)=C1)c1cc(Br)c(O)c(Br)c1 | inactive | 
2 | COc1ccc(C2C(=O)c3ccccc3C2=O)cc1 | inactive | 
3 | C[n+]1ccn(CCO)c1 | inactive | 
4 | CN1CC[C@H](c2c(O)cc(O)c3c(=O)cc(-c4ccccc4Cl)oc23)[C@H](O)C1 | inactive | 
5 | COc1cc(NC(C)CCCN)c2ncccc2c1 (stereo not given) | inactive | 
6 | CCCC(=O)C(C)=O | inactive | 
7 | Nc1c(Br)cc([N+](=O)[O-])cc1Br | inactive | 
8 | CCCCOC(=O)CO | inactive | 
9 | CCOc1ccc([N+](=O)[O-])cc1 | inactive | 
10 | Cc1cc(C)c(C=O)c(C)c1 | inactive | 
11 | c1ccc2[nH]c(-c3cscn3)nc2c1 | inactive | 
12 | C=Cc1ccc(OC(C)=O)cc1 | inactive | 
13 | C[C@@H]1CN(CCCn2c3ccccc3c3ccccc32)C[C@H](C)N1 | inactive | 
14 | COCC(C)O (stereo not given) | inactive | 
15 | CCC(C)n1ncn(-c2ccc(N3CCN(c4ccc(OC[C@H]5CO[C@](Cn6cncn6)(c6ccc(Cl)cc6Cl)O5)cc4)CC3)cc2)c1=O (stereo not given in full) | inactive | 
16 | c1csc(SSc2cccs2)c1 | inactive | 
17 | C/C=C/C(=O)OCC(C)C | inactive | 
18 | COc1cc2ncnc(Nc3cccc(Cl)c3)c2cc1OC |  | 4.77% [at 18.9 µM]
19 | CCOc1ccc(C(=O)OCCN(CC)CC)cc1 | inactive | 
20 | Cc1ccc([N+](=O)[O-])cc1N | inactive | 

Row | Compound | Potency | activity change, negative = cytotoxicity
21 | CN(C)CCCN1c2ccccc2CCc2ccc(Cl)cc21 | inactive | 
22 | CNC(=S)N(C)C | inactive | 
23 | O=[N+]([O-])c1ccc(O/N=C/c2cc(Br)c(O)c(Br)c2)c([N+](=O)[O-])c1 | inactive | 
24 | C/C=C(C)/C=C/C=C(C)C | inactive | 
25 | CCCCCCCCCCCCCCCC(=O)OCC | inactive | 
26 | CCCCCCCCCCCCOCC1CO1 (stereo not given) | inactive | 
27 | CN[C@H]1CC[C@@H](c2ccc(Cl)c(Cl)c2)c2ccccc21 | inactive | 
28 | COc1cc2c(N3CCN(C(=O)Nc4ccc(OC(C)C)cc4)CC3)ncnc2cc1OCCCN1CCCCC1 | inactive | 
29 | O=C(Nc1ccc(Oc2ccc(Cl)cc2)c(Cl)c1)c1cc(I)cc(I)c1O | inactive | 
30 | Nc1ccc2cc(S(=O)(=O)O)cc(O)c2c1 | inactive | 
31 | CC(CC(C)(C)C)CC(C)(C)CC(C)(C)C (stereo not given) | inactive | 
32 | O=C(/C=C/c1ccc(O)c(O)c1)O[C@@H]1C[C@](O)(C(=O)O)C[C@@H](O)[C@H]1O | inactive | 
33 | CC(=O)Oc1ccc(C(=C2CCCCC2)c2ccc(OC(C)=O)cc2)cc1 | inactive | 
34 | CCN(C)C(=O)Oc1cccc([C@H](C)N(C)C)c1 | inactive | 
35 | CCC1CCCCC1 | inactive | 
36 | Cc1ccc2c(c1)CCCN2 | inactive | 
37 | COc1cc(N)ccc1C | inactive | 
38 | S=C([S-])NCCNC(=S)[S-].S=C([S-])NCCNC(=S)[S-].[Mn+2].[Zn+2] | inactive | 
39 | CC(=O)Oc1ccc(C)cc1 | inactive | 
40 | C1=CCC2CC=CC2C1 (stereo not given) | inactive | 
